Reference: PubChem BioAssay AID2654 (Johns Hopkins Ion Channel Center, 2010)
Entries with a potency or affinity are not part of this list. Calls of active or inactive are those of the source.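 Rule for the calls: active = increase of the KCNQ2 potassium channel current at -35 mV by at least one tested dose; inactive = no tested dose increases that current.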

Target: Potassium voltage-gated channel subfamily KQT member 2 (Rattus norvegicus) (UniProt O88943)
Experiment: potentiation of rat KCNQ2 current – cell-based, retigabine-insensitive compounds, dose response (AID 2654)
Settings: KCNQ2-CHO cells, automated patch clamp current potentiation; at 30 µM (top of the series)

Chain of Potassium voltage-gated channel subfamily KQT member 2 (Rattus norvegicus) (O88943 whole entry, looked up): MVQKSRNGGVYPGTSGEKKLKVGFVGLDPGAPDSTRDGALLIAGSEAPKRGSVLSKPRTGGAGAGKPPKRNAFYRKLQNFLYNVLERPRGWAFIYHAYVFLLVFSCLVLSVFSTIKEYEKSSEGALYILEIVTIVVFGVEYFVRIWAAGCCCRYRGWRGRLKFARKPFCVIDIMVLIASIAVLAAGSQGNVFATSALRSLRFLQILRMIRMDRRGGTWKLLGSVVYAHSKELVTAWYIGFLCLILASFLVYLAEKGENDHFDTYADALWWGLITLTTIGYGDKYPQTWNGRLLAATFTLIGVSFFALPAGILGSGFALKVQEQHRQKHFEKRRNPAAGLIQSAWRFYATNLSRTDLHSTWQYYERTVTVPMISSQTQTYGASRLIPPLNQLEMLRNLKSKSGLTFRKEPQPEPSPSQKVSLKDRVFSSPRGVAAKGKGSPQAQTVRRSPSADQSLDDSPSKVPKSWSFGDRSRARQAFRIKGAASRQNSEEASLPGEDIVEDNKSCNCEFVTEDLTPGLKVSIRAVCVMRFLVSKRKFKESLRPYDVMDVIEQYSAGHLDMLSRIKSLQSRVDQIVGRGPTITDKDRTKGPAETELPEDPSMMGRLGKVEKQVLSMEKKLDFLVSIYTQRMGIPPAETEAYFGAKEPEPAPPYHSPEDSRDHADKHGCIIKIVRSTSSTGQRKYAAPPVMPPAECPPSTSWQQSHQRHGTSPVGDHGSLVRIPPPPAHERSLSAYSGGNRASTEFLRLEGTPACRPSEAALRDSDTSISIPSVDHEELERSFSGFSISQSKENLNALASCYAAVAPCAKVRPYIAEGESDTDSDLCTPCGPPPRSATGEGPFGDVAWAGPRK

outcome, inactive:
O=C(Nc1cccc(F)c1)Nc1nccs1, O=C(Nc1cccc(Cl)c1)N(CC1CC1)c1cccnc1, Fc1ccc(NC(=S)Nc2cccnc2)c(F)c1F, COc1cccc(NC(=O)Nc2cccnc2)c1, COc1ccc(NC(=O)Nc2cccnc2)c(OC)c1, COc1cc(NC(=S)Nc2cccnc2)cc(OC)c1, CCOc1ccccc1NC(=O)Nc1cccnc1, Cc1nc(F)ccc1NC(=O)Nc1cccc(F)c1, Cc1ccc(C)c(NC(=O)Nc2cccnc2)c1, COc1nccc(NC(=O)Nc2cccc(F)c2)n1, S=C(NCc1ccco1)Nc1cccnc1, Cc1ccc(Cl)cc1NC(=S)Nc1cccnc1, S=C(Nc1cccnc1)NC1CCCc2ccccc21 (stereo not drawn), O=C(Nc1cccnc1)Nc1ccc(F)cc1F, S=C(NCc1ccc(Cl)cc1Cl)Nc1cccnc1, Cc1ccc(NC(=S)Nc2cccnc2)cc1, O=C(Nc1cccnc1)Nc1cc(Cl)cc(Cl)c1, CC(CCc1ccccc1)NC(=S)Nc1cccnc1 (stereo not drawn), O=C(NCc1ccc(Cl)cc1Cl)Nc1ccc(Br)nc1, COc1ccc(NC(=S)Nc2cccnc2)c(OC)c1, Fc1ccc(NC(=S)Nc2cccnc2)cc1Cl, Cc1nc(F)ccc1NC(=O)NCc1ccc(Cl)cc1Cl, S=C(Nc1cccnc1)NC1CCCCCCC1, O=C(Nc1cccnc1)Nc1ccc2c(c1)OCCO2, COc1ccccc1NC(=O)Nc1cccnc1, Cc1cc(NC(=O)NCc2ccc(Cl)cc2Cl)cnc1Br

potentiation, 102:
Cc1c(Cl)cccc1NC(=O)Nc1cccnc1

potentiation, 103:
O=C(Nc1cccnc1)Nc1ccc2c(c1)CCC2
